Two molecules from PubChem BioAssay AID1159580 (chemical genetic matrix, 2015) can be followed below.

A short description of the assay: chemical genetic growth profiling, strain panel (AID 1159580).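 Further: tested at 20 µM; growth read once vehicle control cultures reached saturation at 30 °C; 1 = growth at the plate median or of vehicle wells; lower values mean less growth of the strain.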 The settings on record: S. cerevisiae deletion strains, growth OD.
The mark [1] stands for this setting: locus YAL040C, strain CLN3, hits give low values.
[2] abbreviates: locus YCL061C, strain MRC1 (second series), hits give low values.
The mark [3] stands for this setting: locus YDR363W, strain ESC2, hits give low values.
Setting [4] is: locus YER002W, strain NOP16, hits give low values.
Where [5] appears, read: locus YNL175C, strain NOP13, hits give low values.
The mark [6] stands for this setting: locus YNL197C, strain WHI3, hits give low values.
Where [7] appears, read: locus YNL224C, strain SQS1, hits give low values.
The mark [8] stands for this setting: locus YOR083W, strain WHI5 (second series), hits give low values.

SMILES strings stand for the structures. The campaign covered roughly 5,500 compounds. About 2,000 (36%) were called active. Another 18% or so got no clear call; they are omitted. The list shows a part of the results. Unmarked numbers belong to inactive results. No stated cut-off is given here; in the data, active means normalized growth mostly below about 0.91 (no sharp cut-off); inconclusive means no clear call, values can overlap the other calls; inactive means mostly above about 0.92.

With `C[N+]1(C)CCC(OC(=O)C(c2ccccc2)c2ccccc2)CC1`, the normalized growth runs as follows: under setting [1], 1.08; under setting [2], 0.992; under setting [3], 0.956; under setting [4], 0.999; (locus YMR263W, strain SAP30, hits give low values) 0.987; (locus YMR307W, strain GAS1, hits give low values) 0.988. Further, the normalized growth by setting is: (locus YNL153C, strain GIM3, hits give low values) 1.01; under setting [5], 1.01; under setting [6], 1.03; under setting [7], 1.01; (locus YNL322C, strain KRE1, hits give low values) 0.915; under setting [8], 1.02.
Take `C[N+]1(C)CCN(c2ccccc2)CC1`: the normalized growth runs as follows: under setting [1], 0.873 (active); under setting [2], 1; under setting [3], 1.04; under setting [4], 0.961; (locus YGR078C, strain PAC10, hits give low values) 1; (locus YNL128W, strain TEP1, hits give low values) 0.997. Further, the normalized growth is, setting by setting: under setting [5], 0.974; under setting [6], 0.958; under setting [7], 1; under setting [8], 0.979; (locus YPL241C, strain CIN2, hits give low values) 1.
